# Assay results reported in publication PMC4336329 (PLoS ONE, 2015).
# Screen size: about 310,000 compounds; about 2,200 (0.71%) showed an effect of 50% or more. Effects have a minus sign here. The full list was thinned out, with strong results kept by preference.
# Molecular target: human ether-à-go-go-related gene (hERG) potassium channel (human, UniProt Q12809)
# Assay: primary screen, population patch clamp on CHO cells stably expressing hERG; higher = less effect of the substance
# Description: Briefly, Chinese hamster ovary (CHO) cells stably expressing the hERG channel were dislodged from tissue culture flasks and dispensed into PPC plates. […] During the recording, background leak currents were estimated by a 100 ms step to -80 mV from an initial holding potential of -70 mV and subtracted from the subsequent current measurement. The campaign was conducted in two phases using slight differences in recording protocol. In the first phase, the initial voltage pulse used a 100 ms step to -30 mV from a holding potential of -70 mV, a 2 s conditioning step to +25 mV, and a 2 s test step to -30 mV. During the second phase of the screen, the potential during the conditioning step was raised to +45 mV. In both phases of the campaign, a secondary voltage pulse was applied using the same parameters as the second phase initial pulse. The initial and secondary pulses were applied in the absence of compound, and upon application of 1 μM and 10 μM test concentrations. Small molecule effects on hERG current density were quantified by […].
# Chain of human ether-à-go-go-related gene (hERG) potassium channel (Q12809 whole entry, looked up): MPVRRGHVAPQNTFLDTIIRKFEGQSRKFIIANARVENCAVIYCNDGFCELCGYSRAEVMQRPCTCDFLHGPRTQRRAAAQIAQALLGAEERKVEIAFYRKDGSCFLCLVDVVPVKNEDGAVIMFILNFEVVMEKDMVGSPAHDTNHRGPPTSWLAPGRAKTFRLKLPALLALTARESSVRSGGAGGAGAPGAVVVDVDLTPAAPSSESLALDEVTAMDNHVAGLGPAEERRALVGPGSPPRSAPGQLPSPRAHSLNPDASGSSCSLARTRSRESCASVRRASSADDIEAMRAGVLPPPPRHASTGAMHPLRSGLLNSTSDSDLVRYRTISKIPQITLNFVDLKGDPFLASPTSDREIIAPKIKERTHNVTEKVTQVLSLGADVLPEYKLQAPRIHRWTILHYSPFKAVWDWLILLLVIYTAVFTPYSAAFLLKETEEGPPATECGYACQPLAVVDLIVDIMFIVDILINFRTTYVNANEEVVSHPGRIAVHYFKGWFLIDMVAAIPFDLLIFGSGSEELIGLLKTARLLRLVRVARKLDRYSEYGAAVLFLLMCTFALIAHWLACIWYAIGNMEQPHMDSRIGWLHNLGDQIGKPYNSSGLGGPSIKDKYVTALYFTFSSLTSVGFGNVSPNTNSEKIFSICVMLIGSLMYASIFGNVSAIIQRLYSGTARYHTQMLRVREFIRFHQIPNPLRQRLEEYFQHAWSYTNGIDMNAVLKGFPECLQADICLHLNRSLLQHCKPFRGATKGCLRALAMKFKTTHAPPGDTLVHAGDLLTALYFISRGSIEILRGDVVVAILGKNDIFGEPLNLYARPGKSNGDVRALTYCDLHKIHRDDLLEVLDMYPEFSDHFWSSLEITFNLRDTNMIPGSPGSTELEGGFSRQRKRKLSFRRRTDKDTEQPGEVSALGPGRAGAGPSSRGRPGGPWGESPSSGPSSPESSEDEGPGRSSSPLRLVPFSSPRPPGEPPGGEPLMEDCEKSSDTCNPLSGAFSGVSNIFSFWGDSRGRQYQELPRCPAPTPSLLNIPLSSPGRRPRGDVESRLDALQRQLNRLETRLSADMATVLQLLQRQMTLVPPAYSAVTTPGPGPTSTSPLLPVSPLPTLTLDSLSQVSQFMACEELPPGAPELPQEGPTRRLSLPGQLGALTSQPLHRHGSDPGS
row,Compound,"hERG current change (%, negative = inhibition) at 1uM"
1,COCCCn1c(SCC(=O)Nc2ccc3c(c2)OCCO3)nnc1-c1ccoc1C,1.88%
2,CCCC(C(=O)NC(C)(C)CC)N(CC1CCCO1)C(=O)CNS(=O)(=O)c1ccc(F)cc1 (stereo not drawn),-12.1%
3,O=C(NCc1ccccc1)c1cnc(-c2ccccn2)nc1C(F)(F)F,9.39%
4,COC(=O)[C@]1(C)N[C@H](c2ccc(-c3ccccc3)cc2)[C@@H]2C(=O)N(C)C(=O)[C@@H]21.O=C(O)C(F)(F)F,15.8%
5,COc1cccc(OCC(O)CN2CCC(Cc3ccccc3)CC2)c1.Cl (stereo not drawn),-55.6%
6,Cc1cccc(OCC(O)CN2CCN(CCN3C(=O)c4cccc5cccc(c45)C3=O)CC2)c1C (stereo not drawn),15.1%
7,CCC(C)N=C1Sc2nc3ccc(C)cc3cc2CN1CCOC (stereo not drawn),-60.4%
8,Cc1ccc(C#N)c(SCc2cccc(Br)c2)n1,17.2%
9,CCc1ccc(CN2CCN(Cc3ccc(SC)cc3)CC2)cc1.O=C(O)C(=O)O,-27.1%
10,Cc1nc2sc(C(c3cccs3)N3CCN(Cc4ccccc4)CC3)c(O)n2n1 (stereo not drawn),-50.1%
11,CCOc1ccccc1OCC(=O)OCC(=O)c1c(N)n(CC(C)C)c(=O)n(C)c1=O,-9.86%
12,CN(C)S(=O)(=O)c1ccc(C(=O)OCCCN=C2NS(=O)(=O)c3ccccc32)cc1,-5.83%
13,CCCCOC(=O)C[N+](C)(C)CCOC1CC2CCC1(C)C2(C)C.[Br-] (stereo not drawn),-4.93%
14,CCN1/C(=C/C=C/c2oc3ccc(-c4ccccc4)cc3[n+]2CC)Oc2ccc(-c3ccccc3)cc21.CCOS(=O)(=O)[O-],-2.56%
15,COc1cccc(C2CCCN2Cc2nc(CC3CC3)no2)c1 (stereo not drawn),14.5%
16,COc1cc(CCC(=O)N2CCN(c3ccc([N+](=O)[O-])cc3)CC2)cc(OC)c1OC,-83.6%
17,COc1ccc(NC(=O)CN2CCN(S(=O)(=O)N(C)C)CC2)cc1,13.9%
18,OCc1ncccc1O,8.62%
19,CC(NC(=S)NCCCN1CCOCC1)C12CC3CC(CC(C3)C1)C2 (stereo not drawn),12.9%
20,O=C(CSc1cccc[n+]1[O-])C12CC3CC(CC(C3)C1)C2,6.16%
21,O=C(CN1CCN(C(=O)c2ccco2)CC1)NCc1ccc(Cl)cc1,-35.1%
22,Cc1ccc2nc(N3CCN(C(=O)c4ccco4)CC3)sc2c1,-7.42%

row,Compound,"hERG current change (%, negative = inhibition) at 1uM"
1,CCN(Cc1ccccc1)CC(O)COC(c1ccc(OC)cc1)c1ccc(OC)cc1 (stereo not drawn),-32.9%
2,COc1cc(O)oc1C=Nc1ccc(Cl)cc1,10.9%
3,c1ccc(-c2nc(NC3CCCC3)c3ccccc3n2)cc1,18.4%
4,Cc1ccc(C#CC[N+]2(CC#Cc3ccc(C)cc3)CCCCC2)cc1.[Br-],-51.8%
5,O=C(CSc1nc2c(sc3ccccc32)c(=O)n1Cc1ccco1)NCC1CCCO1 (stereo not drawn),-0.521%
6,CNc1nc2cc([N+](=O)[O-])c([N+](=O)[O-])cc2nc1NC,-3.16%
7,COc1ccc(CN2CCC(c3nc4ccc(Cl)cc4[nH]3)CC2)cc1,-84%
8,CC1CCCC(N2CCN(C(=O)c3cccc(F)c3)CC2)C1.O=C(O)C(=O)O (stereo not drawn),8.59%
9,O=C(N/N=C/c1cc(Cl)cc([N+](=O)[O-])c1O)C(O)(c1ccccc1)c1ccccc1,-62.4%
10,Cl.c1coc(CNc2nc(N3CCCCC3)nc3ccccc23)c1,-80.8%
11,Cc1ccc(Sc2cc(NCCCO)c([N+](=O)[O-])c3nonc23)cc1,5.43%
12,Cc1ccc(C#CC[N+]2(C)CCCCC2)cc1.[Br-],14.2%
13,N=c1c2c(-c3ccccc3)c(-c3ccccc3)n(Cc3ccccc3)c2ncn1CCO,0.416%
14,COc1ccc(/C=C(/NC(=O)c2ccccc2)C(=O)N2CCCC2)cc1,6.1%
15,N#Cc1nc(-c2ccc(F)cc2)oc1NCc1cccc2c1OCO2,13.6%
16,CCCC(=O)Nc1cc(C(=O)O)ccc1Sc1ccc(C)cc1,10.9%
17,O=C(Cn1cc2c(n1)CCCCC2)N1CCCCC1,9.12%
18,O=c1cc(-c2ccccc2[N+](=O)[O-])oc2ccccc12,7.73%
19,COc1ccc(CCN(C)C2CCCN(S(=O)(=O)c3ccccc3)C2)cc1OC (stereo not drawn),-64.9%
20,CCCCCn1c(=N)n(CC(O)COc2ccccc2OC)c2ccccc21.Cl (stereo not drawn),-86.3%
21,Cc1cccc(C(=O)NCCCn2ccnc2)c1C,4.84%
22,COc1ccc(/C=C/CN2CCN(Cc3ccc(F)cc3)C(CCO)C2)cc1 (stereo not drawn),-3.48%

row,Compound,"hERG current change (%, negative = inhibition) at 1uM"
1,CCCCn1c(=N)n(CC(O)COc2ccc(C)cc2)c2ccccc21.Cl (stereo not drawn),-77%
2,CC1CCCCN1Cc1nc2c(c(=O)n(C)c(=O)n2C)n1Cc1c(F)cccc1Cl (stereo not drawn),11.4%
3,COc1ccc(NC(=O)CSc2nc3ccccc3c(=O)n2CCCN2CCCCC2)c(OC)c1,-27.7%
4,COc1ccc(F)c(CN2CCCC(CO)(Cc3cccc(Cl)c3)C2)c1 (stereo not drawn),11.8%
5,Cl.Cn1c2c(c3ccccc31)CCN1CCC[C@]21c1ccccc1,12.1%
6,O=C(CN1C(=O)c2ccccc2C1=O)Nc1ccccc1C(=O)NC1CCCCCC1,6.73%
7,COc1ccc(NC(=O)C2CCCN(S(=O)(=O)c3ccc(Cl)cc3)C2)cc1OC (stereo not drawn),10.9%
8,Cc1ccc(C(=O)c2coc3ccc(O)c(CN(C)C)c23)cc1.Cl,-16.2%
9,COC(=O)c1cn(NC(=O)C2CCCO2)c(=O)c2ccccc12 (stereo not drawn),14.6%
10,CCOC(=O)c1sc2nc(C)nc(NCc3ccc(Cl)cc3)c2c1C,-89.6%
11,O=C(Nc1nnc(-c2cccnc2)o1)c1cccc(Cl)c1,3.43%
12,COC(=O)c1ccc(CN2CCN(CCCc3ccccc3)C(CCO)C2)cc1 (stereo not drawn),-29.1%
13,Cc1ccc(OCCC(=O)OCC(=O)c2c(N)n(CC(C)C)c(=O)n(C)c2=O)cc1,-42.3%
14,Cc1ccc(S(=O)(=O)N2CCCC2C(=O)NCc2ccco2)cc1 (stereo not drawn),8.74%
15,COc1ccc(C[C@H]2CN3C(=NC[C@@H]3Cc3ccc(O)cc3)N2C[C@H](C)NC(=O)CCC2CCCCC2)cc1,-14.9%
16,Cc1onc(-c2ccccc2Cl)c1C(=O)OCc1nnc(-c2ccccc2)o1,3.84%
17,OCCC1CN(Cc2cccc3nccnc23)CCN1Cc1ccc(F)c(F)c1 (stereo not drawn),-11.8%
18,CC1=NN(C(C#N)c2ccccc2C)C(c2ccccc2)C1 (stereo not drawn),9.72%
19,COc1cccc(CNn2c(-c3cccc(C)c3)nc3ccccc3c2=O)c1,6.03%
20,Cc1ccc2nc(C)c3c(c2c1)N(c1ccccc1)CC3,-70%
21,CCN(CCn1cccn1)C(=O)c1cc(COc2ccc(F)c(F)c2)on1,-27.1%
22,O=C(OCc1cccnc1)C1=Cc2ccccc2OC1,-73%

row,Compound,"hERG current change (%, negative = inhibition) at 1uM"
1,CC1CN(CCOc2ccc([N+](=O)[O-])cc2)CC(C)O1.O=C(O)C(=O)O (stereo not drawn),-13.6%
2,CC[n+]1c(/C=C/C=C/c2ccc(N(C)C)cc2)sc2ccccc21.[O-][Cl+3]([O-])([O-])[O-],-29%
3,O=C(CSc1ncccn1)N1CCN(C(c2ccccc2)c2ccccc2)CC1,4.43%
4,O=C(CCc1ccccc1)Nc1ccnn1C1CCN(C/C=C/c2ccccc2)CC1,-24.2%
5,O=C(CN1C(=O)/C(=C/c2ccccc2F)Sc2ccccc21)N1CCN(c2ccccn2)CC1,12.8%
6,COc1ccc(C[C@H]2CN3C(=NC[C@H]3Cc3ccccc3)N2CCNC(=O)CCC2CCCCC2)cc1,-49.2%
7,COc1ccccc1N1CCN(S(=O)(=O)c2c(C)sc3ncn(CC(=O)NCCN(C)C)c(=O)c23)CC1,10.8%
8,COCCCN1C(=O)C(=O)/C(=C(/O)c2ccc(S(=O)(=O)N3CCCCC3)cc2)C1c1cccc(OC)c1 (stereo not drawn),2.22%
9,O=C(COC(=O)c1cccs1)Nc1ccccc1Cl,14.6%
10,O=C(CN1C(=O)NC2(CCCCC2)C1=O)NCCC1=CCCCC1,14.5%
11,O=C(NC(CC(=O)N1CCN(c2ccc([N+](=O)[O-])cc2)CC1)c1ccccc1)c1ccccc1Cl (stereo not drawn),-69%
12,N=c1c(S(=O)(=O)c2ccccc2)cc2c(=O)n3ccccc3nc2n1CC1CCCO1 (stereo not drawn),-17%
13,Cc1c(CCOC(=O)c2ccc([N+](=O)[O-])cc2)sc[n+]1CC(=O)c1ccccc1.[Br-],-6.66%
14,O=C1C=C(NCc2ccc(Cl)cc2)CC(c2ccco2)C1 (stereo not drawn),-91.3%
15,COc1ccc(CC2(CO)CCN(Cc3cnn(-c4ccc(F)cc4)c3)CC2)cc1,-79.2%
16,CCc1cc(=O)oc2c(C)c(OCC(=O)NCCCn3ccnc3)ccc12,5.28%
17,Fc1ccc(-c2[nH]ncc2CN2CCN(c3ccc(F)cc3)CC2)cc1,-0.0709%
18,O=C(NCCCN1CCOCC1)c1onc(CSc2ccccc2)c1C(=O)NCCCN1CCOCC1,14.7%
19,Cc1ccc(S(=O)(=O)N(CCC(=O)O)c2ccccc2)cc1,4.11%
20,OCCC1CN(Cc2ccn[nH]2)CCN1Cc1ccc(F)c(F)c1 (stereo not drawn),8.07%
21,Cc1ccc(NC(=S)c2nc3ccccc3[nH]2)c(C)c1,14.6%
